The record followed here is PubChem BioAssay (EPA / NIEHS).

Read-out in test [1]: Interleukin 17F (IL17F), IL17F (gene 112744)
Kind of test: BSK_BT_xIL17F: BioMAP Diversity Plus: BT Assay for Interleukin 17F (IL17F) Biomarker Activity (AID 2284243). Particulars: primary human B cells with PBMC. A digest of the protocol: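 Human PBMC co-cultured with B cells, compound exposure 24 h; secreted IL-17F quantified by Luminex xMAP, referenced to DMSO control. PBMC viability measured in parallel by Alamar Blue reduction.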

Read-out in test [2]: Actin alpha 1 (ACTA1), ACTA1 (gene 58)
The test can be described thus: BSK_MyoF_ACTA1: BioMAP Diversity Plus: MyoF Assay for Actin alpha 1 (ACTA1) Biomarker Activity (AID 2284244). Particulars: primary human lung fibroblasts. A digest of the protocol:
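Cells were exposed to chemical for 24 h before a-SMA levels were quantified by ELISA in human lung fibroblasts. Increases were fitted against DMSO as negative control; parallel SRB staining (0.1% after 10% TCA fixation, 560 nm) assessed cytotoxicity.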

Read-out in test [3]: Interleukin 2 (IL2), IL2 (gene 3558)
The test can be described thus: BSK_BT_xIL2: BioMAP Diversity Plus: BT Assay for Interleukin 2 (IL2) Biomarker Activity (AID 2284245). To be noted: primary human B cells with PBMC. Put shortly:
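The BT system combines human B cells with peripheral blood mononuclear cells. Twenty-four hours after chemical dosing, secreted IL-2 was measured with xMAP bead technology, and responses were analyzed as increases over DMSO controls.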

Read-out in test [4]: Basic fibroblast growth factor (bFGF), FGF2 (gene 2247)
Kind of test: BSK_MyoF_bFGF: BioMAP Diversity Plus: MyoF Assay for Basic fibroblast growth factor (bFGF) Biomarker Activity (AID 2284246). Particulars: primary human lung fibroblasts. A digest of the protocol:
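Chemicals are added to human lung fibroblast cultures and incubated 24 h. bFGF is then measured by ELISA, while parallel cultures receive SRB staining for total protein as a cytotoxicity check. Data are fitted upward against DMSO.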

Read-out in test [5]: Collagen IV, COL4A1 (gene 1282)
Kind of test: BSK_MyoF_CollagenIV: BioMAP Diversity Plus: MyoF Assay for Collagen IV Biomarker Activity (AID 2284247). Particulars: primary human lung fibroblasts. A digest of the protocol:
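Human lung fibroblast system, 24 h chemical exposure. Endpoint: Collagen IV by ELISA, upward fit vs DMSO.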

Read-out in test [6]: Monokine induced gamma interferon (MIG), CXCL9 (gene 4283)
Kind of test: BSK_KF3CT_MIG: BioMAP Diversity Plus: KF3CT Assay for Monokine induced gamma interferon (MIG) Biomarker Activity (AID 2284248). To be noted: primary human keratinocytes with fibroblasts. A digest of the protocol: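 Human keratinocyte–foreskin fibroblast co-culture; MIG measured by ELISA 24 h after chemical dosing, fitted upward versus DMSO. Cytotoxicity was assessed in parallel cultures by SRB total-protein staining read at 560 nm.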

Read-out in test [7]: Vascular cell adhesion molecule 1 (VCAM1), VCAM1 (gene 7412)
Kind of test: BSK_BF4T_VCAM1: BioMAP Diversity Plus: BF4T Assay for Vascular cell adhesion molecule 1 (VCAM1) Biomarker Activity (AID 2284249). To be noted: primary human bronchial epithelial cells with fibroblasts. A digest of the protocol: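 Cell-surface VCAM-1 quantified by ELISA after 24 h chemical exposure of human bronchial epithelial/dermal fibroblast co-cultures, with SRB staining in parallel wells for cytotoxicity; DMSO baseline, positive-direction fitting.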

Read-out in test [8]: Interferon-inducible T-cell alpha chemoattractant (ITAC), CXCL11 (gene 6373)
Kind of test: BSK_hDFCGF_ITAC: BioMAP Diversity Plus: hDFCGF Assay for Interferon-inducible T-cell alpha chemoattractant (ITAC) Biomarker Activity (AID 2284251). To be noted: primary human foreskin fibroblasts. Put shortly:
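I-TAC levels were read by ELISA on human dermal foreskin fibroblast primary cultures 24 h after dosing, analysed against DMSO in the positive direction. Cytotoxicity was assessed alongside by sulforhodamine B total-protein staining.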

Read-out in test [9]: Plasminogen activator inhibitor-1 (PAI1), SERPINE1 (gene 5054)
Kind of test: BSK_KF3CT_PAI1: BioMAP Diversity Plus: KF3CT Assay for Plasminogen activator inhibitor-1 (PAI1) Biomarker Activity (AID 2284252). To be noted: primary human keratinocytes with fibroblasts. A digest of the protocol: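 Cells (human keratinocytes co-cultured with foreskin fibroblasts) are exposed to test chemical for 24 h. PAI-1 is then measured by ELISA and analysed for signal gain against DMSO.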

Read-out in test [10]: Interleukin-8 (IL8), CXCL8 (gene 3576)
The test can be described thus: BSK_KF3CT_IL8: BioMAP Diversity Plus: KF3CT Assay for Interleukin-8 (IL8) Biomarker Activity (AID 2284254). To be noted: primary human keratinocytes with fibroblasts. A digest of the protocol: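 Human keratinocyte/foreskin fibroblast co-culture dosed 24 h; IL-8 measured by ELISA relative to DMSO. Parallel cultures stained with SRB for total protein to flag cytotoxicity.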

Read-out in test [11]: Plasminogen activator inhibitor-1 (PAI1), SERPINE1 (gene 5054)
The test can be described thus: BSK_MyoF_PAI1: BioMAP Diversity Plus: MyoF Assay for Plasminogen activator inhibitor-1 (PAI1) Biomarker Activity (AID 2284256).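 As to outcome: PAI-1 read 24 h after compound addition.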 Particulars: primary human lung fibroblasts. A digest of the protocol:
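Primary human lung fibroblasts treated with chemical for 24 h; PAI-1 levels quantified by ELISA relative to DMSO. Cytotoxicity was assessed in parallel cultures by SRB total-protein staining (0.1% SRB after 10% TCA fixation, 560 nm).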

Read-out in another test: CD69, CD69 (gene 969)
The test can be described thus: BSK_IMphg_CD69: BioMAP Diversity Plus: IMphg Assay for CD69 Biomarker Activity (AID 2284257). Particulars: primary human endothelial cells with macrophages. Put shortly: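 Readout is ELISA for CD69 in primary human venular endothelial cell/macrophage co-culture, taken at 24 h post-dosing. SRB staining of parallel cultures gauged overt cytotoxicity; signal increase versus DMSO defined activity.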

Read-out in test [12]: Eotaxin 3, CCL26 (gene 10344)
The test can be described thus: BSK_BF4T_Eotaxin3: BioMAP Diversity Plus: BF4T Assay for Eotaxin 3 Biomarker Activity (AID 2284258). Particulars: primary human bronchial epithelial cells with fibroblasts. Put shortly: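 ELISA measurement of Eotaxin-3 after 24 h chemical exposure in a bronchial epithelial/dermal fibroblast co-culture, with DMSO as baseline. Parallel SRB staining (0.1% SRB after 10% TCA fixation, 560 nm) flagged overt cytotoxicity.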

Read-out in test [13]: Monocyte Chemoattractant Protein-1 (MCP1), CCL2 (gene 6347)
The test can be described thus: BSK_BF4T_MCP1: BioMAP Diversity Plus: BF4T Assay for Monocyte Chemoattractant Protein-1 (MCP1) Biomarker Activity (AID 2284259). Particulars: primary human bronchial epithelial cells with fibroblasts. Put shortly: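 MCP-1 ELISA readout taken 24 h after dosing in the BF4T system (bronchial epithelial cells plus dermal fibroblasts). Parallel SRB total-protein staining flagged cytotoxicity; DMSO served as baseline, positive fitting direction.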

Read-out in test [14]: Intercellular Adhesion Molecule 1 (ICAM1), ICAM1 (gene 3383)
The test can be described thus: BSK_BF4T_ICAM1: BioMAP Diversity Plus: BF4T Assay for Intercellular Adhesion Molecule 1 (ICAM1) Biomarker Activity (AID 2284260). To be noted: primary human bronchial epithelial cells with fibroblasts. A digest of the protocol:
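ICAM-1 levels measured by ELISA after 24 h chemical treatment of bronchial epithelial cell/dermal fibroblast co-cultures, read against DMSO baseline. Overt cytotoxicity checked in parallel cultures by sulforhodamine B staining.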

Read-out in test [15]: Interleukin-8 (IL8), CXCL8 (gene 3576)
The test can be described thus: BSK_MyoF_IL8: BioMAP Diversity Plus: MyoF Assay for Interleukin-8 (IL8) Biomarker Activity (AID 2284261). Particulars: primary human lung fibroblasts. A digest of the protocol: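 Human lung fibroblast (MyoF system) cultures dosed for 24 h, then IL-8 measured by ELISA. Response taken relative to DMSO; parallel SRB total-protein staining for cytotoxicity.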

Read-out in another test: CD90, THY1 (gene 7070)
The test can be described thus: BSK_BF4T_CD90: BioMAP Diversity Plus: BF4T Assay for CD90 Biomarker Activity (AID 2284262). Particulars: primary human bronchial epithelial cells with fibroblasts. Put shortly: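 CD90 levels by ELISA after 24 h treatment of human bronchial epithelial cell/dermal fibroblast cultures, analysed versus DMSO. Overt cytotoxicity checked in parallel cultures by sulforhodamine B staining.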

Read-out in test [16]: Collagen I, COL1A1 (gene 1277)
Kind of test: BSK_hDFCGF_CollagenI: BioMAP Diversity Plus: hDFCGF Assay for Collagen I Biomarker Activity (AID 2284250). To be noted: primary human foreskin fibroblasts. A digest of the protocol:
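Collagen I ELISA, primary human foreskin fibroblasts, 24 h chemical exposure, DMSO = negative control/baseline, positive fitting direction.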

Read-out in test [17]: Monocyte Chemoattractant Protein-1 (MCP1), CCL2 (gene 6347)
The test can be described thus: BSK_IMphg_MCP1: BioMAP Diversity Plus: IMphg Assay for Monocyte Chemoattractant Protein-1 (MCP1) Biomarker Activity (AID 2284253). Particulars: primary human endothelial cells with macrophages. A digest of the protocol: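 ELISA readout of MCP-1 at 24 hours in IMphg co-cultures of venular endothelial cells and macrophages, normalised to DMSO; parallel cultures stained with sulforhodamine B for overt cytotoxicity.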

The structures appear in SMILES notation. More than one record can exist for a structure, and the calls need not agree. Calls of active or inactive are those of the source. The calls were made as follows: active = hit-call score of the fitted dose curve at least 0.9, where 1 is the maximum; inactive = score below 0.9.

Take `O=C(O)C(F)(F)C(F)(F)C(F)(F)OC(F)(F)F`: the outcome in test [1], in [2], in test [3], in test [4], in test [5] and in [6] was inactive. Moreover, the outcome in test [7] is “inactive”; in test [8] it was “inactive”; in [9], “inactive”; in test [10] it was “inactive”; in test [11], “inactive”; with CD69, CD69 (gene 969), “inactive”. Besides, the outcome is “inactive” in test [12]; “inactive” in test [13]; “inactive” in [14]; “inactive” in [15]; “inactive” in the test with CD90, THY1 (gene 7070).
For the compound `CN(C(=O)C(F)(F)C(F)(F)C(F)(F)F)[Si](C)(C)C`, the result in [1], in test [2], in test [3], in test [4], in test [5] and in test [6] was inactive. The outcome is “inactive” in test [7]; “inactive” in test [8]; “inactive” in test [9]; “inactive” in test [10]; “inactive” in test [11]; “inactive” with CD69, CD69 (gene 969). Moreover, the outcome in test [12] was “inactive”; in test [13] it was “inactive”; in test [14], “inactive”; in test [15], “inactive”; in the test with CD90, THY1 (gene 7070), “inactive”.
The AC50 is the midpoint of the concentration-response curve, whichever way the signal moves. Regarding `C=C(C)C(=O)OCC(F)(F)C(F)(F)C(F)(F)C(F)F`, the concentration at half-maximal activity (AC50) in test [1] is 22.9 µM (active); in [2], 14.4 µM (active); in test [8] it was 7.82 µM (active); in test [11], 0.222 µM (active). For the same compound, the result in test [1], in [2], in test [3], in test [5], in test [6] and in [7] was inactive. Moreover, the outcome in test [16], in test [8], in test [9], in test [17], in [10] and in [11] was inactive. For the same compound, the outcome in the test with CD69, CD69 (gene 969) was “inactive”; in [12], “inactive”; in test [13] it was “inactive”; in [14], “inactive”; in test [15] it was “inactive”; with CD90, THY1 (gene 7070), “inactive”.
With `CC(C)(C)c1cc(CCC(=O)NCCCCCCNC(=O)CCc2cc(C(C)(C)C)c(O)c(C(C)(C)C)c2)cc(C(C)(C)C)c1O`, the AC50 in test [1] is 5.33 µM (active); in test [3], 1.36 µM (active). Further, the outcome in test [2], in [4], in [5], in test [11] and in test [15] was inactive.
Consider `O=C(O)CCC(F)(F)C(F)(F)C(F)(F)F`, for which the result in test [1], in [2], in test [3], in [4], in test [5] and in [6] was inactive. The outcome is “inactive” in [7]; “inactive” in test [8]; “inactive” in test [9]; “inactive” in test [10]; “inactive” in test [11]; “inactive” in the test with CD69, CD69 (gene 969). Further, the outcome is “inactive” in test [12]; “inactive” in [13]; “inactive” in [14]; “inactive” in [15]; “inactive” with CD90, THY1 (gene 7070).
With `NC(=O)C(F)(F)C(F)(F)C(F)(F)C(F)(F)C(F)(F)C(F)(F)C(F)(F)F`, the result in test [1], in [2], in test [3], in test [5], in [6] and in test [7] was inactive. Moreover, the outcome was “inactive” in test [8]; “inactive” in test [9]; “inactive” in test [10]; “inactive” in test [11]; “inactive” with CD69, CD69 (gene 969); “inactive” in test [12]. Besides, the outcome was “inactive” in test [13]; “inactive” in [14]; “inactive” in [15]; “inactive” with CD90, THY1 (gene 7070). The AC50 in test [3] was 30 µM (active); with CD69, CD69 (gene 969), 23.5 µM (active).
